Results on 66 molecules are retold here after PubChem BioAssay AID720579 (National Center for Advancing Translational Sciences (NCATS), 2013).

Several values for one entry are separate records, joined by “and”; a condition that tells them apart may be missing. Equal entries are not always repeated. Among all 310,000 compounds or so, about 1,900 (0.61%) were called active. Inconclusive results (about 8%) are left out. Calls come from the whole dose curve; tested in A549 cells. For the sample, actives were picked, then their nearest neighbours and some compounds at random. Some compounds were tested as several samples or in several runs, with calls that do not always agree.
% is set by controls: 0 for no effect and ±100 for the full control effect; potency is the fitted concentration of half-maximal effect.

The nature of this assay: qHTS for Stage-Specific Inhibitors of Vaccinia Orthopoxvirus: mCherry Reporter Primary qHTS. Note: nearly all actives have a fitted effect of over 35% in size. The following applies: Vaccinia virus mCherry reporter infection, fluorescence; series mostly up to 36.5 µM; activity change, negative = inhibition: at the top concentration. (Quantitative high-throughput screening tests each substance at several concentrations.)
`COc1ccc(-c2nnc(SCc3cccnc3)o2)cc1`: the “activity change, negative = inhibition” value was -12.4% (inactive).

As to `CC(C)=CCc1c(O)c(CC=C(C)C)c2occ(-c3ccc(O)cc3)c(=O)c2c1O`, the “activity change, negative = inhibition” value is -20.4% (inactive).

For the molecule `COC(=O)[C@]12CCCCC=C1N(Cc1ccco1)C(=O)[C@H](CC(=O)NCC1CCCCC1)C2`, the “activity change, negative = inhibition” value is 32.7% (inactive).

As to `Oc1ccccc1-c1cc(-c2ccc(Cl)cc2)n[nH]1`, the Potency was 8.91 µM (active).

As to `COc1ccc2c(c1)Cc1sc(NC(=O)c3ccccc3Br)nc1-2`, the Potency was 11.2 µM (active).

As to `CC(C)=CCc1ccc(O)c(=O)cc1C(C)C`, the Potency was 3.16 µM (active).

For the molecule `CC(NC(=O)CSc1nc2c(cc1C#N)CN(C)CC2)c1ccccc1` (stereo unspecified), the Potency was 10 µM (active).

For `C/C(=N\NC(=O)Cc1ccc(Cl)cc1)c1ccccn1`, the Potency was 5.01 µM (active).

`COC(=O)c1ccccc1N=NNc1ccc([N+](=O)[O-])cc1`: the “activity change, negative = inhibition” value is -7.96% (inactive).

Regarding `Nc1nonc1-n1nnc(C(=O)N/N=C/c2cc(Br)ccc2O)c1CSC1=NCCS1`, the Potency was 7.08 µM (active).

Regarding `CCc1nc2ccc(C(=O)NC3CCN(Cc4ccccc4)CC3)cn2c1N(CC)CCOC`, the “activity change, negative = inhibition” value is 28.2% (inactive).

As to `Cc1cc(-c2ccc(C)c(S(=O)(=O)N3c4ccccc4CC3C)c2)on1` (stereo unspecified), the “activity change, negative = inhibition” value is -11% (inactive).

`CC1=C(C(=O)N(C(C)C)C(C)C)CC(CC(=O)NCC2CCCCC2)C(=O)N1Cc1ccccc1` (stereo unspecified): the “activity change, negative = inhibition” value is 8.68% (inactive).

As for `C=C1C([C@@]2(C)C(OC(C)=O)CC(=O)O[C@@](C)(COC(C)=O)C2CC(=O)OC)C(OC=O)C(OC(=O)C(O)C(C)CC)[C@]2(C)C(c3ccoc3)CC(=O)C12O` (stereo partly specified), the Potency is 2 µM (active).

In the case of `C=C1C=C(C(F)F)n2ncc(C(=O)NCCc3ccccc3OC)c2N1`, the “activity change, negative = inhibition” value is -8.11% (inactive).

With `O=C(NC(c1ccc(Cl)cc1)c1cnccn1)C1CCN(Cc2ccc(Cl)cc2)CC1` (stereo unspecified), the molecule was classed as inactive.

As to `COc1ccc(-c2cc(C(=O)Nc3ccccc3O)c3ccccc3n2)cc1`, the “activity change, negative = inhibition” value was -20.4% (inactive).

As to `CN1CCc2cc3c(cc2[C@H]1[C@@H]1OC(=O)c2c1ccc1c2OCO1)OCO3`, the “activity change, negative = inhibition” value was -6.18% (inactive).

Regarding `O=C(COC(=O)COc1cc(Cl)c(Cl)cc1Cl)NC1CC1`, the “activity change, negative = inhibition” value was -2.27% (inactive).

As to `CC1CCN(C2=NC(=O)/C(=C/c3ccc(O)cc3)S2)CC1`, the “activity change, negative = inhibition” value is -10.7% (inactive).

As to `CCCCCCCNc1ccc(/C=C/c2ccnc3ccccc23)cc1`, the “activity change, negative = inhibition” value was 33.6% (inactive).

Turning to `CCc1nc2ccc(C(=O)NCc3ccc(OC)cc3)cn2c1N(CC)Cc1cccc(Br)c1`, the outcome was inactive.

In the case of `COc1cccc(/C=N/Nc2ncc(C(F)(F)F)cc2Cl)c1O`, the Potency was 11.2 µM (active).

Turning to `Cc1nn(-c2ccccc2)c(C)c1NC(=O)COC(=O)Cc1ccccc1`, the molecule was classed as inactive.

On to `CCn1c(=O)c(=O)[nH]c2c(=O)oc3ccc(S(=O)(=O)Nc4ccc(OC)cc4)cc3c21`, for which the “activity change, negative = inhibition” value was -4.06% (inactive).

Regarding `O=C(c1ccc(C(F)(F)F)cc1)N1CCC(=O)N([C@H](COCc2ccccc2)Cc2ccccc2)CC1`, the result was inactive.

Consider `CCOc1cc(/C=C2\SC(N3CCCC(C)C3)=NC2=O)ccc1O` (stereo unspecified), for which the Potency was 11.2 µM (active).

With `CC(C)(C)C1CCC(=O)N2CCC[C@]2(c2ccccc2)C1` (stereo partly specified), the “activity change, negative = inhibition” value was 32.4% (inactive).

On to `Cc1cc(C(=O)CCC(=O)NNC(=O)c2ccccc2O)c(C)s1`, for which the “activity change, negative = inhibition” value was -14.3% (inactive).

As to `Cc1ccc(SCc2c(C(=O)N/N=C/C3CC=CCC3)nnn2-c2nonc2N)cc1` (stereo unspecified), the “activity change, negative = inhibition” value was -18.1% (inactive).

On to `CCCc1c(-c2ccccc2F)ncn1Cc1ccccc1OC`, for which the “activity change, negative = inhibition” value is -20% (inactive).

`CC(C)C[C@H]1CNC(=S)N1C[C@H]1CCCN1C[C@H](Cc1ccc(O)cc1)N1C[C@H](Cc2ccc(O)cc2)N(CC2CCCCC2)C1=S`: the “activity change, negative = inhibition” value was -18.3% (inactive).

Regarding `COc1c(C)c2c(c(O)c1C/C=C(\C)CCC(=O)O)C(=O)OC2`, the Potency is 5.62 µM (active) and 4.47 µM (active).

With `COc1ccc2sc(-c3ccc(S(C)(=O)=O)cc3)c(C#Cc3cncn3C)c2c1`, the “activity change, negative = inhibition” value was -22.7% (inactive).

Take `[O-][n+]1onc2c1CCc1[nH]c(-c3ccccc3)nc1-2`: the Potency was 15.8 µM (active).

In the case of `COc1ccc(OCC(O)CNCCNc2nccc(C(F)(F)F)n2)cc1` (stereo unspecified), the “activity change, negative = inhibition” value is -2.52% (inactive).

Take `CCCCC(=O)N(C)c1c(CC)nc2c(OCc3ccc(S(C)(=O)=O)cc3)cccn12`: the “activity change, negative = inhibition” value was -16% (inactive).

For `c1ccc2c(c1)[I+]c1ccccc1-2`, the Potency entry is “inactive and 12.6 µM (active)”.

As for `CN(C)c1ccc(/C=C2\C=Cc3ccccc32)cc1Br`, the molecule was called inactive.

On to `CSCCC(C(=O)NC(C)(C)C)n1c(-c2ccccc2)nc2ccccc21` (stereo unspecified), for which the molecule was called inactive.

As to `CCCCOCCCNC(=O)C[C@@H]1C[C@@]2(C(=O)OCC)CCCC=C2N(CCC2=CCCCC2)C1=O`, the “activity change, negative = inhibition” value was -27.4% (inactive).

`O=C(Nc1ccccn1)C1CCN(S(=O)(=O)c2ccccc2)CC1`: the “activity change, negative = inhibition” value is 14.8% (inactive).

On to `CC(=O)Nc1ccc(C=Cc2ccc([N+](=O)[O-])cc2)cc1`, for which the “activity change, negative = inhibition” value is -1.71% (inactive).

In the case of `NC(=O)Nc1ccc(/C=C/c2ccnc3ccccc23)cc1`, the “activity change, negative = inhibition” value was 21.3% (inactive).

On to `O=C(Oc1ccc(Br)cc1)c1cccnc1`, for which the molecule was classed as inactive.

`O=C(C1CC(=O)N(C2CCCC2)C1)N1CCN(c2cccc(C(F)(F)F)c2)CC1` (stereo unspecified): the Potency was 10 µM (active).

Regarding `c1ccc2sc(NN=C3CCCC3)nc2c1`, the “activity change, negative = inhibition” value is -13.5% (inactive).

As to `COc1cccc(NC(=O)Nc2ccc(F)cc2)c1`, the “activity change, negative = inhibition” value was -29.6% (inactive).

Turning to `COC(=O)[C@]12CCCCC=C1N(Cc1ccc(Cl)cc1Cl)C(=O)[C@H](CC(=O)NCc1cccc3ccccc13)C2`, the outcome was inactive.

Consider `O=C1N=C(N2CCCC2)S/C1=C\c1cccc(Br)c1`, for which the “activity change, negative = inhibition” value is -2.62% (inactive).

With `COc1ccc(CS(=O)/C(Cl)=C(/Cl)C(=O)Nc2ccc(OC)nc2)cc1` (stereo unspecified), the Potency is 3.98 µM (active).

Regarding `COc1ccc(-c2ccc(C(=O)NCCN3CCOCC3)c3occc23)c(C)c1`, the “activity change, negative = inhibition” value is -6.53% (inactive).

With `Cc1cc2nc(-c3ccc(Cl)cc3)c(Cc3cccc(F)c3)n2c(C)c1Br`, the “activity change, negative = inhibition” value is 24.4% (inactive).

On to `CCCCCCN1CCN(C2CN(Cc3cn(CCCCCC)nn3)S(=O)(=O)C2)CC1` (stereo unspecified), for which the “activity change, negative = inhibition” value was -6.2% (inactive).

For the molecule `O=C(C(=O)N1CCC(c2ccccc2)CC1)c1ccccc1`, the molecule was classed as inactive.

For the molecule `Cc1cccc(CNC(=O)c2sc(=O)n(Cc3ccccc3C)c2C)c1`, the “activity change, negative = inhibition” value is 2.08% (inactive).

On to `CCCCOc1ccc(C(=O)NO)cc1`, for which the outcome was inactive.

Regarding `CCOc1ccc(OCc2ccc(C(=O)N(C)c3ccccc3)o2)cc1`, the “activity change, negative = inhibition” value is -11.1% (inactive).

In the case of `Cc1cc(NC(=O)CSc2nc3c(cc2C#N)CCCCC3)no1`, the “activity change, negative = inhibition” value was -10% (inactive).

In the case of `CCN1C(=O)[C@H]2[C@@H](c3ccc(C(F)(F)F)cc3)N[C@]3(CCCN(Cc4ccc(Br)cc4)C3=O)[C@H]2C1=O`, the “activity change, negative = inhibition” value was -26.8% (inactive).

Turning to `O=C(COc1ccccc1C(=O)Nc1ccccc1)Nc1cccc(F)c1`, the “activity change, negative = inhibition” value is -27.2% (inactive).

On to `Cc1ccccc1S(=O)(=O)NC(=O)C1(C)CCN1C(=O)C1(c2ccccc2)CCCC1` (stereo unspecified), for which the outcome was inactive.

For `COCC1CCCCN1C(=O)c1cc(COc2ccc(C)c(C)c2)on1` (stereo unspecified), the molecule was classed as inactive.

Consider `COC(=O)c1ccc2nc(-c3ccccc3)c(Cc3ccc(OC)cc3C)n2c1`, for which the “activity change, negative = inhibition” value is -4.32% (inactive).

Take `CC(=O)c1cccc(-c2cnc3c(NC=O)cc(-c4cccc(C(=O)N(C)C)c4)cn23)c1`: the “activity change, negative = inhibition” value was -29.9% (inactive).

In the case of `c1cncc(CNCCc2c[nH]c3ccccc23)c1`, the “activity change, negative = inhibition” value is -26.3% (inactive).
